Drawing on PubChem BioAssay (NCI), this text covers growth for 8 compounds.

Structures are written as SMILES. About 83,000 compounds went through this panel and 20% of them were active in at least one assay; those are over-represented in the sample as a whole.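 For each line, cells grew in 96-well plates with the test compound present at a single concentration for 48 hours.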 A number with no mark means an inactive call. Calls of active or inactive are those of the source. The calls were made as follows: active = growth percent below 10; inactive = the rest.

Common to all, as to assay: NCI-60 one-dose screen, 48 h (100 = growth as untreated, 0 = no growth, -100 = all killed)
Common to all, as to details: 10 µM unless noted

In assay [1] the test system is HCT-15 colon.
Assay [2] has as its system HT29 colon.
Assay [3] concerns SNB-75 CNS.
Assay [4] has as its system SNB-19 CNS.
The subject of assay [5] is U251 CNS.
Assay [6] has as its system PC-3 prostate.
Assay [7] deals with UACC-62 melanoma.
The subject of assay [8] is LOX IMVI melanoma.
For assay [9], the system named is SK-MEL-28 melanoma.
Assay [10] deals with SK-MEL-2 melanoma.
Assay [11] relates to EKVX NSCLC.
In assay [12] the test system is SN12C renal.
Assay [13] deals with UO-31 renal.
In assay [14] the test system is TK-10 renal.
The test system of assay [15] is ACHN renal.
Assay [16] deals with CAKI-1 renal.
Assay [17] has as its system A498 renal.
The test system of assay [18] is CCRF-CEM leukemia.
The subject of assay [19] is MOLT-4 leukemia.

`COc1cc2cc(Oc3ccc(NC(=O)Nc4cccc(C(F)(F)F)c4)cc3)c(C)nc2cc1OCCN1CCOCC1`: the growth in assay [1] is 27.2%; in assay [2] it was 35.3%; in assay [3] it was 77.8%; in assay [4], 30.7%; in assay [5], 28%; in assay [6], 15.7%. The growth in [7] is 50.8%; in assay [8], 38.2%; in assay [9] it was 68.8%; in assay [10], 78.6%; in assay [11], 25.4%; in assay [12] it was 47.7%. The growth in assay [13] is 51.8%; in assay [14], 66.3%; in assay [15] it was 21.4%; in assay [16], 56.2%; in [17], 64.2%; in [18], 23.9%. The growth in assay [19] was 6.76% (active).
For the compound `O=C(N/N=C/[C@H](O)[C@@H](O)[C@@H](O)[C@H](O)CO)c1ccc(NC(=O)c2cccnc2)cc1`, the growth in assay [1] is 105%; in assay [2], 111%; in assay [3] it was 92.6%; in [4], 97.4%; in assay [5], 102%; in assay [6], 102%. The growth in [7] was 95.5%; in assay [8], 104%; in assay [9], 111%; in assay [11], 107%; in [12], 99.4%; in assay [13] it was 92.5%. The growth is 106% in assay [14]; 103% in assay [15]; 101% in assay [16]; 107% in [17]; 103% in assay [18]; 114% in assay [19].
For `N#Cc1c(Nc2cccc(Cl)c2)sc(C(=O)c2cc3cc(Cl)ccc3o2)c1N`, the growth in assay [1] is 72.6%; in [2], 80.5%; in assay [3], 101%; in [4], 97.5%; in assay [5], 62.6%; in [6], 62.8%. In addition, the growth in assay [7] is 78.6%; in assay [8], 85.9%; in [9], 94.3%; in assay [10], 71.4%; in assay [11] it was 158%; in assay [12] it was 81.3%. Moreover, the growth in assay [13] was 81%; in assay [14], 127%; in assay [15] it was 112%; in assay [16], 151%; in [17], 128%; in assay [18], 52.8%.
For `O=C(/C=C/c1sc(Cl)nc1Cl)c1ccc(Br)cc1`, the growth was 32.4% in assay [1]; 91.2% in [2]; 95% in assay [3]; 90.6% in assay [4]; 60.1% in assay [5]; 95.5% in assay [6]. The growth in [7] was 95.3%; in [8] it was 5.31% (active); in [9], 100%; in [10], 96.4%; in assay [11], 96.5%; in assay [12], 41.7%. Besides, the growth in [13] was 80.2%; in [14] it was 92.3%; in assay [15], 75.6%; in assay [16] it was 87.1%; in assay [17], 92.2%; in [18], 29.9%. Also, the growth in assay [19] was 29.9%.
In the case of `C#C[C@]1(O)CC[C@H]2[C@@H]3CC=C4c5sc(Nc6ccccc6)nc5CC[C@]4(C)[C@H]3CC[C@@]21C`, the growth is -28.1% (active) in assay [1]; 6.31% (active) in assay [2]; -22.2% (active) in assay [3]; 49.4% in [4]; 13.8% in assay [5]; 10.4% in assay [6]. For the same compound, the growth was 19.6% in [7]; -6.23% (active) in assay [8]; -19.9% (active) in [9]; 16.7% in assay [10]; 36.3% in assay [11]; 29.2% in assay [12]. The growth in assay [13] was 13.5%; in assay [14], 56.8%; in assay [15], 20.1%; in assay [16] it was 21.5%; in [17], -37.1% (active); in assay [18], 6.66% (active). Moreover, in assay [19], the growth is 7.73% (active).
For the compound `Cc1nc2ccccc2c(/C=C/c2ccccc2)c1C(=O)/C=C/c1ccc(C(F)(F)F)cc1`, the growth was -19.9% (active) in [1]; 5.76% (active) in assay [2]; -5.13% (active) in [3]; -64.9% (active) in [4]; -62.1% (active) in assay [5]; -28% (active) in assay [6]. Besides, the growth in assay [7] was -51.6% (active); in assay [8], -87.4% (active); in [10], -22.5% (active); in assay [11], -28.8% (active); in assay [12] it was -61.5% (active); in assay [13], -96.9% (active). Moreover, the growth is -51.2% (active) in assay [14]; -98.4% (active) in assay [15]; -76.6% (active) in assay [16]; -59.4% (active) in assay [17]; 9.14% (active) in assay [18]; 4.69% (active) in assay [19].
On to `COc1ccc(S(=O)(=O)n2cc(C3OC(c4cc(OC)c(OC)c(OC)c4)=NN3C(C)=O)c3ccccc32)cc1OC` (centres undefined), for which the growth is 81.8% in [1]; 110% in assay [2]; 86% in [3]; 85.7% in [4]; 97.7% in assay [5]; 80.3% in assay [6]. Further, the growth is 72.8% in assay [7]; 78.4% in assay [8]; 110% in assay [9]; 95.5% in assay [10]; 78.9% in assay [11]; 88% in assay [12]. The growth in [13] was 58.2%; in assay [14], 94.9%; in [15] it was 85.3%; in [16], 76.2%; in assay [17], 117%; in assay [18], 73.4%. In addition, in [19], the growth is 58.7%.
Turning to `COc1nc2ccc(C)cc2cc1-c1nc2c(cnn2-c2ccc(Br)cc2)c(=O)[nH]1`, the growth in assay [1] is 40.5%; in assay [2], 10.3%; in assay [3] it was 25.9%; in [4], 41.8%; in assay [5], 15.2%; in assay [6] it was 28.1%. In addition, the growth in [7] was 29.1%; in [8], 34.1%; in [9] it was 39.3%; in [10], 48.2%; in assay [11], 53.5%; in assay [12], 48.5%. Further, the growth in assay [13] was 45.7%; in assay [14] it was 77.3%; in assay [15] it was 37.6%; in assay [16] it was 48.1%; in [17] it was 7.08% (active); in assay [18] it was 17.9%. In addition, the growth in assay [19] was 58.9%.
